Data published in PubChem BioAssay (Tox21).
“And” between values parts separate entries of the source, which are not always exact repeats. Equal entries are not always repeated. Records with an inconclusive call do not appear. Some structures have more than one record in an assay (separate samples or runs), and their calls can disagree. The source made the active and inactive calls. Unless noted, calls follow the shape of the dose curve; as a rule, active = well fitted curve in the direction sought with a large enough effect in the repeat runs; inconclusive = weak or mixed curves; inactive = no such curve, though single readings can be large; an effect the other way counts as inactive or inconclusive.

Key:
[1] = biological target: Luciferin 4-monooxygenase (Photinus pyralis) (UniProt P08659); test: qHTS assay to identify small molecule inhibitors of firefly luciferase (AID 1224835); also: nearly all actives have a fitted effect of over 25% in size; also: potency is read from the fitted curve at half-maximal effect
Sequence of Luciferin 4-monooxygenase (Photinus pyralis) (P08659 whole entry, looked up): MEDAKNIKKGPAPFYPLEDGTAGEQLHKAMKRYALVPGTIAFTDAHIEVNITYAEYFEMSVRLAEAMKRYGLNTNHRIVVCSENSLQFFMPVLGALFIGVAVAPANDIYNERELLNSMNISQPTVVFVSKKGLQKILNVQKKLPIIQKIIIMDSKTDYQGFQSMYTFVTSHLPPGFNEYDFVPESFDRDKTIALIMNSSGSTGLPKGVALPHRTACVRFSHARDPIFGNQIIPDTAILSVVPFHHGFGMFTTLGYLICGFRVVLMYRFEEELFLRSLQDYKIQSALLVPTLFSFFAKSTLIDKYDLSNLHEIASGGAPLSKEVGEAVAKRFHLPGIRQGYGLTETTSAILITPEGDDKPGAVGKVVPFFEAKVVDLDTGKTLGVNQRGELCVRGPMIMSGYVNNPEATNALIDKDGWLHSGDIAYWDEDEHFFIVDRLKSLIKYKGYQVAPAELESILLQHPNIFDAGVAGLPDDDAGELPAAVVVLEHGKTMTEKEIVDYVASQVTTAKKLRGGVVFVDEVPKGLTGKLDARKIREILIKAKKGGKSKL
Procedure, shortened: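 Biochemical qHTS: compounds run as interplate titrations against purified firefly enzyme, with D-luciferin and ATP each at its KM concentration. Light output recorded by CCD imaging.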

[2] = qHTS assay to identify small molecule agonists of the constitutive androstane receptor (CAR) signaling pathway - cell viability counter screen (AID 1224836); also: nearly all actives have a fitted effect of over 45% in size; also: potency is read from the fitted curve at half-maximal effect
Procedure, shortened: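 Double-stable HepG2 hepatoma cells (hCAR plus CYP2B6-2.2kb) are treated for 23 h at 37 C with test compounds in 15-point concentration series. PK11195 at 0.75 uM final is co-added. Cell viability is quantified by CellTiter-Fluor.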

[3] = qHTS assay to identify small molecule antagonists of the constitutive androstane receptor (CAR) signaling pathway - cell viability counter screen (AID 1224837); also: nearly all actives have a fitted effect of over 45% in size; also: potency is read from the fitted curve at half-maximal effect
Procedure, shortened: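 Cytotoxicity counter-screen: CellTiter-Fluor fluorescence after 23 h compound exposure (15-point qHTS) in double-stable HepG2-CYP2B6-hCAR cells, with 50 nM CITCO added.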

[4] = biological target: Nuclear receptor subfamily 1 group I member 3 (Homo sapiens) (UniProt Q14994); test: qHTS assay to identify small molecule antagonists of the constitutive androstane receptor (CAR) signaling pathway (AID 1224838);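 also: HepG2 cells stably expressing hCAR with CYP2B6 luciferase reporter stimulated by CITCO; nearly all actives have a fitted effect of over 40% in size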; also: potency is read from the fitted curve at half-maximal effect
Sequence of Nuclear receptor subfamily 1 group I member 3 (Homo sapiens) (Q14994 whole entry, looked up): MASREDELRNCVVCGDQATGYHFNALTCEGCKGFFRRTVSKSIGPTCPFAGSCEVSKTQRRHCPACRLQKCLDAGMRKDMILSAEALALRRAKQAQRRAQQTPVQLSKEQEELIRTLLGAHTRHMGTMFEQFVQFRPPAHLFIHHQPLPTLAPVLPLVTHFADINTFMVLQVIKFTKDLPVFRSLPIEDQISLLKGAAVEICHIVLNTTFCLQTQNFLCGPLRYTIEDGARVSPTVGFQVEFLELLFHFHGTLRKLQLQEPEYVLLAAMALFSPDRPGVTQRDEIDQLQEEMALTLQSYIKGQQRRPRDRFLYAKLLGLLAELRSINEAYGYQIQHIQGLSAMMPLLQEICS
Procedure, shortened: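 Antagonism measured as luciferase signal (ONE-Glo, 30 min, room temperature) in CAR-stimulated cells: HepG2-CYP2B6-hCAR double-stable line exposed 24 hr at 37 C to compound in a 15-point series plus 50 nM CITCO.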

[5] = biological target: Nuclear receptor subfamily 1 group I member 3 (Homo sapiens) (UniProt Q14994); test: qHTS assay to identify small molecule agonists of the constitutive androstane receptor (CAR) signaling pathway (AID 1224839); also: nearly all actives have a fitted effect of over 15% in size; also: potency is read from the fitted curve at half-maximal effect;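 as to activation: HepG2 cells stably carrying human CAR and a CYP2B6 luciferase reporter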
Procedure, shortened: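 Readout: firefly luciferase luminescence via ONE-Glo. System: HepG2 double-stable for hCAR and CYP2B6-2.2kb. Conditions: 15-point compound titration, PK11195 at 0.75 uM final, 24 h incubation.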

[6] = qHTS assay to identify small molecule antagonists of the estrogen related receptor signaling pathway with the pleiotropic PPARgamma coactivator (PGC) from Tox21 10K library - cell viability counter screen (AID 1224840; active = well fitted cell-killing curve with a large enough effect in the repeat runs, not every such curve was filed as active; also: nearly all actives have a fitted effect of over 40% in size; also: potency is read from the fitted curve at half-maximal effect)
Procedure, shortened: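 Counter-screen for cytotoxicity: after 17.5 h compound exposure at 37 C, CellTiter-Fluor reagent added to PGC/ERR cells for 30 min and fluorescence read. Cells were seeded at 2,000 per well 6 h before dosing.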

[7] = qHTS assay to identify small molecule agonists of the estrogen related receptor signaling pathway with the pleiotropic PPARgamma coactivator (PGC) from Tox21 10K library (AID 1224842); also: nearly all actives have a fitted effect of over 15% in size; also: potency is read from the fitted curve at half-maximal effect
Procedure, shortened: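 PGC/ERR reporter cell line, 2,000 cells per well, incubated 6 h at 37 C before 23 nL compound in DMSO was added. After 18 h at 37 C, One-Glo luminescence read following 30 min at room temperature.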

[8] = biological target: Thyrotropin receptor (Homo sapiens) (UniProt P16473); test: qHTS assay to identify small molecule agonists of the thyroid stimulating hormone receptor (TSHR) signaling pathway (AID 1224843; calls by dose curve; also: nearly all actives have a fitted effect of over 45% in size; also: potency is read from the fitted curve at half-maximal effect)
Sequence of Thyrotropin receptor (Homo sapiens) (P16473 whole entry, looked up): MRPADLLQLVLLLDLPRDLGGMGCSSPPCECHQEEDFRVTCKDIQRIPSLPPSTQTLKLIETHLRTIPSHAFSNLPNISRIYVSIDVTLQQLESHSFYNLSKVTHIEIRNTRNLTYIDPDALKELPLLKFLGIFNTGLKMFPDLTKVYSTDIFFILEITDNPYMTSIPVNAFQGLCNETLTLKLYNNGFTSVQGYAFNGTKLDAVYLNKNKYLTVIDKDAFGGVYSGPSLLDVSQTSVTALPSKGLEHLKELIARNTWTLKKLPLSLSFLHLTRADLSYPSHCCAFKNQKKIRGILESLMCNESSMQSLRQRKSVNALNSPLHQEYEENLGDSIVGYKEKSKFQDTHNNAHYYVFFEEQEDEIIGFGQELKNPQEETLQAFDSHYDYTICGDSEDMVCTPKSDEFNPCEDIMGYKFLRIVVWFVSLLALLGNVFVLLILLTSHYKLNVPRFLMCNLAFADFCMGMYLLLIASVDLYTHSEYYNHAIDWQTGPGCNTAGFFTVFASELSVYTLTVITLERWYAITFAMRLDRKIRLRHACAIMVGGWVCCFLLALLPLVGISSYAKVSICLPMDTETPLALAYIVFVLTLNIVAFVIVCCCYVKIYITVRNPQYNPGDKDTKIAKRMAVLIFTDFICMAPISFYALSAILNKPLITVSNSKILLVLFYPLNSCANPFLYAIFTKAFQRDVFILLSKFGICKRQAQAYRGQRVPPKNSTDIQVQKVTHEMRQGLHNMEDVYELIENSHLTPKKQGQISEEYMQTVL
Procedure, shortened: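 Agonist-mode screen: TSHR HEK293 cells received test chemicals for half an hour at room temperature, then HTRF cAMP detection reagents for one hour prior to fluorescence measurement. Each chemical ran as a 15-concentration series, triplicated.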

[9] = qHTS assay to identify small molecule agonists of the hypoxia (HIF-1) signaling pathway - cell viability counter screen (AID 1224844; calls by dose curve; also: nearly all actives have a fitted effect of over 50% in size; also: potency is read from the fitted curve at half-maximal effect)
Procedure, shortened: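 Cytotoxicity measured by CellTiter-Glo ATP luminescence in the wells also read for beta-lactamase signal. Cells were HRE-bla ME-180 (2,000/well, 0.5% dialyzed FBS), exposed to compounds for 17 h at 37C.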

[10] = qHTS assay to identify small molecule agonists of H2AX (AID 1224845; active = well fitted activation curve with a large enough effect in the signal ratio in the repeat runs, not every such curve was filed as active; the % refers to the signal ratio; also: potency is read from the fitted curve at half-maximal effect)
Procedure, shortened: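 Wild-type CHO-K1 cells, plated overnight, exposed 3hr at 37C to 15 concentrations (0.76% DMSO final). Lysed, then HTRF anti-pH2AX (S139) cryptate and anti-H2AX-d2 antibodies, 24 hr room temperature; 665/620 nm emission read.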

[11] = qHTS assay to identify small molecule agonists of the hypoxia (HIF-1) signaling pathway (AID 1224846; active = well fitted activation curve with a large enough effect in the signal ratio in the repeat runs, not every such curve was filed as active; the % refers to the signal ratio)
Procedure, shortened: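 Compounds added to ME-180 cells carrying hypoxia-response-element beta-lactamase reporter (0.5% dialyzed FBS, 5 h preplating), 17 h at 37C; agonist activity detected by CCF4-AM B/G FRET read-out.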

[12] = qHTS assay to identify small molecule agonists of the estrogen related receptor (ERR) signaling pathway from Tox21 library (AID 1224849; calls by dose curve; also: nearly all actives have a fitted effect of over 15% in size); details: ERR reporter cell line, ONE-Glo luciferase, 18 h; at 92.4 µM (top of the series) unless noted
Procedure, shortened: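 Luminescent agonist read-out (One-Glo, 30-minute room-temperature incubation) following 18-hour compound treatment at 37 C of the ERR cell line, which had been plated 6 hours before dosing.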

[13] = qHTS RealTime-Glo MT Cell Viability Assay in HepG2 cells - 24 hour (AID 1224867); also: nearly all actives have a fitted effect of over 50% in size; also: potency is read from the fitted curve at half-maximal effect
Procedure, shortened: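 HepG2 cells (600/well) were dispensed with RealTime-Glo reagents, incubated 5 h at 37 °C, then treated with compounds in DMSO for up to 40 h. Nonlytic NanoLuc luminescence reflecting viable cells was read at each stated time point.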

[14] = qHTS RealTime-Glo MT Cell Viability Assay in HepG2 cells - 40 hour (AID 1224870); also: nearly all actives have a fitted effect of over 50% in size; also: potency is read from the fitted curve at half-maximal effect
Procedure, shortened: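 HepG2 cells (600/well) mixed with RealTime-Glo MT reagent, settled 5 h at 37 C/5% CO2 before compound addition. Nonlytic NanoLuc luminescence from viable-cell prosubstrate reduction read repeatedly during 40 h treatment at 37 C.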

[15] = qHTS assay to identify small molecule agonists of H2AX - cell viability counter screen (AID 1224847; calls by dose curve; also: nearly all actives have a fitted effect of over 30% in size; also: potency is read from the fitted curve at half-maximal effect)
Procedure, shortened: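 For this counter screen, overnight-attached CHO-K1 cells received test compounds (15 concentrations, 0.76% DMSO final); 3 hr later at 37C, CellTiter-Glo reagent was added and luminescence recorded after 30 min at room temperature.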

[16] = qHTS assay to identify small molecule antagonists of the estrogen related receptor (ERR) signaling pathway from Tox21 library (AID 1224848); also: nearly all actives have a fitted effect of over 50% in size; also: potency is read from the fitted curve at half-maximal effect
Procedure, shortened: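 Quantitative high-throughput format: ERR reporter cells (2,000/well) pre-incubated 6 h, treated 18 h at 37 C with compounds in DMSO alongside positive and negative controls, then read by ONE-Glo luminescence.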

[17] = A CellTox Green Cytotoxicity Assay to monitor cytotoxicity in HEK293 cells - 0 hour (AID 1224869); also: nearly all actives have a fitted effect of over 50% in size
Procedure, shortened: (§1)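 Fluorescence from a DNA-binding dye excluded by viable cells was measured repeatedly in the same HEK293 wells (600 cells/well) during continuous compound exposure at 37 C. Each assay gives one read point: 0, 8, 16, 24, 32 or 40 h.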

[18] = A CellTox Green Cytotoxicity Assay to monitor cytotoxicity in HEK293 cells - 40 hour (AID 1224871); also: nearly all actives have a fitted effect of over 45% in size; also: potency is read from the fitted curve at half-maximal effect
Procedure, shortened: as §1

[19] = qHTS RealTime-Glo MT Cell Viability Assay in HEK293 cells - 32 hour (AID 1224868); also: nearly all actives have a fitted effect of over 50% in size; also: potency is read from the fitted curve at half-maximal effect
Procedure, shortened: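 HEK293 cells seeded with NanoLuc/prosubstrate reagent, rested 5 h at 37 C, then dosed and kept at 37 C up to 40 h. Nonlytic real-time luminescence from viable cells read at 0, 8, 16, 24, 32 and 40 h.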

[20] = qHTS assay to identify small molecule antagonists of the estrogen related receptor signaling pathway with the pleiotropic PPARgamma coactivator (PGC) from Tox21 10K library (AID 1224841; call rule not given here; also: potency is read from the fitted curve at half-maximal effect)
Procedure, shortened: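 Luminescence (One-Glo, 30 min at room temperature) after 18 h compound treatment at 37 C of PGC/ERR reporter cells plated at 2,000 cells/well and settled 6 h beforehand.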
% is scaled to controls: 0 for no effect and ±100 for the full control effect.

Cc1c([N+](=O)[O-])cc2c(c1[N+](=O)[O-])C(C)(C)CC2(C)C
inactive: Potency [1] | Potency [2] | Potency [3] | Potency [4] | Potency [6] | Potency [7] | Potency [9] | Potency [10] | Potency [11] | activity change, positive = activation [12] -30.3% | Potency [13] | Potency [14]
active: Potency [5] 12.2 µM | Potency [8] 48.6 µM

C[C@]12Cc3cn[nH]c3C[C@@H]1CC[C@@H]1[C@@H]2CC[C@@]2(C)[C@H]1CC[C@]2(C)O
active: Potency [9] 8.49 µM | Potency [16] 26.6 µM
inactive: Potency [1] | Potency [2] | Potency [3] | Potency [4] | Potency [5] | Potency [6] | Potency [7] | Potency [8] | Potency [10] | Potency [15] | activity change, positive = activation [12] -42.2% [at 42.5 µM] | Potency [13] | Potency [17] | Potency [14] | Potency [18]

O=c1[nH]c(Cl)c(Cl)cc1Cl
inactive: Potency [1] | Potency [2] | Potency [3] | Potency [4] | Potency [5] | Potency [6] | Potency [7] | Potency [8] | Potency [9] | Potency [11] | Potency [15] | Potency [13] | Potency [19] | Potency [17] | Potency [14] | Potency [18]

Clc1ccc(C(c2ccc(Cl)cc2)C(Cl)Cl)cc1
inactive: Potency [1] | Potency [2] | Potency [3] | Potency [4] | Potency [6] | Potency [20] | Potency [7] | Potency [8] | activity change, positive = activation [12] -36.3% and -43.8% | Potency [13] | Potency [14]
active: Potency [5] 49.3 µM and 21.7 µM | Potency [9] 49 µM | Potency [10] 89.8 µM | Potency [15] 80 µM | Potency [19] 49.8 µM and 43.6 µM | Potency [18] 55.8 µM and 49 µM

c1ccc(N=NNc2ccccc2)cc1
active: Potency [1] 6.54 µM and 6.33 µM | Potency [5] 28.3 µM and 27.3 µM | Potency [15] 92.9 µM and 101 µM | Potency [18] 45.2 µM and 43.6 µM
25.2 µM (active) and inactive: Potency [7]
inactive: Potency [2] | Potency [3] | Potency [4] | Potency [6] | Potency [20] | Potency [8] | Potency [9] | Potency [11] | Potency [16] | Potency [13] | Potency [19] | Potency [14]

O=[N+]([O-])c1ccc(Cl)c(Cl)c1Cl
inactive: Potency [1] | Potency [2] | Potency [3] | Potency [4] | Potency [5] | Potency [6] | Potency [20] | Potency [7] | Potency [8] | Potency [9] | Potency [10] | Potency [11] | Potency [16] | activity change, positive = activation [12] -11% | Potency [13] | Potency [19] | Potency [17] | Potency [14]

CC(=O)[O][Pb]([c]1ccccc1)([c]1ccccc1)[c]1ccccc1
active: Potency [1] 22.4 µM | Potency [2] 5.45 µM | Potency [3] 7.7 µM | Potency [4] 1.54 µM | Potency [6] 3.06 µM | Potency [20] 6.86 µM | Potency [9] 1.38 µM | Potency [10] 0.8 µM | Potency [15] 25.3 µM | Potency [16] 0.545 µM | Potency [13] 1.1 µM | Potency [19] 490 nM | Potency [14] 0.871 µM | Potency [18] 2.45 µM
inactive: Potency [5] | Potency [7] | activity change, positive = activation [12] -77.1%

COc1nc(C)nc(NC(=O)NS(=O)(=O)c2ccccc2Cl)n1
inactive: Potency [1] | Potency [2] | Potency [3] | Potency [4] | Potency [5] | Potency [6] | Potency [20] | Potency [7] | Potency [8] | Potency [9] | Potency [10] | Potency [11] | Potency [15] | Potency [16] | activity change, positive = activation [12] 7.61% | Potency [13] | Potency [17] | Potency [14]

ClCBr
inactive: Potency [1] | Potency [2] | Potency [3] | Potency [4] | Potency [5] | Potency [6] | Potency [20] | Potency [7] | Potency [8] | Potency [9] | Potency [11] | Potency [15] | Potency [16] | Potency [13] | Potency [19] | Potency [17] | Potency [14] | Potency [18]

C[C@]12C/C(=C/O)C(=O)C[C@@H]1CC[C@@H]1[C@@H]2CC[C@@]2(C)[C@H]1CC[C@]2(C)O
active: Potency [9] 24.8 µM and 19 µM | Potency [10] 90.6 µM | Potency [16] 34.7 µM and 33.5 µM
inactive: Potency [1] | Potency [2] | Potency [3] | Potency [4] | Potency [5] | Potency [6] | Potency [7] | Potency [8] | Potency [15] | Potency [13] | Potency [19] | Potency [17] | Potency [14]

CN1C(=O)[C@@H](NC(=O)c2cc3ccccc3[nH]2)N=C(c2ccccc2)c2ccccc21
inactive: Potency [1] | Potency [2] | Potency [3] | Potency [4] | Potency [5] | Potency [6] | Potency [7] | Potency [8] | Potency [9] | Potency [10] | Potency [15] | Potency [19] | Potency [17] | Potency [14] | Potency [18]

Oc1ccc(Cl)c(Cl)c1
active: Potency [15] 49.7 µM
inactive: Potency [1] | Potency [2] | Potency [3] | Potency [4] | Potency [5] | Potency [6] | Potency [20] | Potency [7] | Potency [9] | Potency [10] | Potency [11] | Potency [16] | activity change, positive = activation [12] -11.7% | Potency [13] | Potency [17] | Potency [14]

CCc1cccc(C)c1N(C(=O)CCl)[C@@H](C)COC
inactive: Potency [1] | Potency [2] | Potency [3] | Potency [4] | Potency [6] | Potency [7] | Potency [11] | activity change, positive = activation [12] -67.3% | Potency [19] | Potency [17] | Potency [14]
active: Potency [5] 19.3 µM | Potency [20] 30.6 µM | Potency [8] 34.4 µM | Potency [9] 49 µM | Potency [16] 61.1 µM

O=[N+]([O-])C(Br)Br
inactive: Potency [2] | Potency [3] | Potency [4] | Potency [5] | Potency [6] | Potency [20] | Potency [7] | Potency [8] | Potency [10] | Potency [15] | Potency [16] | activity change, positive = activation [12] 5.44% | Potency [13] | Potency [17]
active: Potency [1] 28.3 µM | Potency [9] 43.7 µM
